PubChem BioAssay (NCATS)
Results filed as inconclusive are left out. Calls of active or inactive are those of the source. Calls follow the shape of the dose curve; as a rule, active = well fitted inhibition curve with a large enough effect; inconclusive = small, poorly fitted or top-dose-only effect; inactive = no such curve, though single readings can be large or run the other way.

Test: Primary qHTS for small molecule stabilizers of the endoplasmic reticulum resident proteome: Secreted ER Calcium Modulated Protein (SERCaMP) assay (AID 1508630)
Settings: SH-SY5Y GLuc-SERCaMP (Gaussia luciferase released on ER calcium loss) secretion, thapsigargin, luminescence; series mostly up to 38.4 µM; activity change, negative = inhibition: at the top concentration
Description: Assay Provider: Brandon K. Harvey Ph.D.
National Institute on Drug Abuse, National Institutes of Health, Baltimore, MD
Endoplasmic reticulum (ER) dysregulation is associated with human pathologies including neurodegenerative, cardiovascular, muscular, and diabetic conditions. Maintenance of ER calcium is critical for functions of the ER and its depletion can lead to loss of ER resident proteins, in a process termed exodosis. Therapeutic compounds capable of attenuating the redistribution of ER proteins under pathological conditions may slow or stop disease progression. To identify such compounds, we performed a quantitative high-throughput screen (qHTS) using the SERCaMP assay, which monitors secretion of ER resident proteins triggered by calcium depletion.
SERCaMP was initially developed as a reporter of ER calcium homeostasis using a Gaussia luciferase with a modified signal peptide and carboxy-terminus (GLuc-SERCaMP), modifications that confer secretion of the reporter in response to ER calcium depletion (Henderson et al., 2014). The assay was used to screen 9,501 compounds, including a collection of drugs approved by the FDA (US), EMA (EU), NHI (Japan), and HC (Canada) regulatory agencies (Huang et al., 2011). Since the SERCaMP reporter reflects the exodosis phenomenon (Trychta et al., 2018a), compounds identified in the screen have the potential to prevent exodosis by different mechanisms such as stabilizing ER calcium or augmenting ERS retrieval.
1. Henderson, M.J., Wires, E.S., Trychta, K.A., Richie, C.T., and Harvey, B.K. (2014). SERCaMP: a carboxy-terminal protein modification that enables monitoring of ER calcium homeostasis. Mol Biol Cell 25, 2828-2839.
2. Huang, R., Southall, N., Wang, Y., Yasgar, A., Shinn, P., Jadhav, A., Nguyen, D.T., and Austin, C.P. (2011). The NCGC pharmaceutical collection: a comprehensive resource of clinically approved drugs enabling repurposing and chemical genomics. Sci Transl Med 3, 80ps16.
3. Trychta, K.A., Back, S., Henderson, M.J., and Harvey, B.K. (2018a). KDEL Receptors Are Differentially Regulated to Maintain the ER Proteome under Calcium Deficiency. Cell Rep 25, 1829-1840 e1826.
SEQUENCE No. (1, 2, 3, etc.); […] (e.g., Cells, Incubation, Reagent, etc.); VALUE and DESCRIPTION.
1; Reagent; 5 uL; 1000 SH-SY5Y cells per wells
3; Compound; 23 nL; Control inhibitor / compound library
5; Reagent; 100 nM; Thapsigargin
7; Reagent; 1 uL; 0.5x coelenterazine
8; Detection; Luminescence; ViewLux imaging system
NOTES (numbers refer to sequence above)
1; SH-SY5Y human neuroblastoma cells stably expressing GLuc-SERCaMP (SH-SY5Y-GLuc-ASARTDL) cells were seeded in 1,536 well white tissue culture treated plates (Corning, Cat# 7464) in DMEM-high glucose-sodium pyruvate (ThermoFisher Scientific, Cat #10569) supplemented with 10% bovine growth serum (Hyclone), 10 U/ml penicillin (Gibco), 10 ug/ml streptomycin (Gibco), and 20 mM HEPES.
2; Assay plates were incubated for 5 hour at 37C in a humidified incubator containing 5% CO2.
3; qHTS libraries (23 nl, final concentrations of 1.53 uM, 7.67 uM, 38.3 uM) or controls (neutral control: DMSO, positive control: dantrolene) were added using a Kalypsis pin-tool Robotic System equipped with 1536 pinheads.
4; Cells were then incubated for 16 hours at 37C, 5% CO2.
5; Thapsigargin was added at 100 nM to deplete ER calcium stores.
6; Cells were incubated for 4 hour (37 °C, 5% CO2)
7; Gaussia luciferase in the medium was measured by adding 1 ul of 0.5x coelenterazine (final concentration 0.07x) prepared in Gaussia Luciferase Glow Assay Buffer (Pierce), without addition of the Cell Lysis Buffer Reagent.
8; Luminescence was measured using a ViewLux […] CCD imaging system (Perkin Elmer) equipped with clear filters. […] The same controls were also used for the calculation of the Z' factor, a measure of assay quality control, as previously described (Zhang et al., 1999). […]
% is scaled to controls: 0 for no effect and ±100 for the full control effect.

SMILES | activity change, negative = inhibition | outcome
CCn1cnc2c(Nc3cccc(Cl)c3)nc(N[C@@H]3CCCC[C@@H]3N)nc21 | 299% (inactive) | 
CC(N)[C@H](O)c1ccc(O)c(O)c1 (stereo not given in full) | -25.7% (inactive) | 
CC(C)(O)[C@@H]1C2OC(=O)[C@@H]1[C@]1(O)C[C@H]3O[C@]34C(=O)O[C@H]2[C@]14C (tested in a mixture with another compound) | -28.9% (inactive) | 
NC(N)=Nc1ccc2[nH]c3c(c2c1)C[C@@]1(O)[C@H]2Cc4ccc(O)c5c4[C@@]1(CCN2CC1CC1)[C@H]3O5 | 72.6% (inactive) | 
C[CH2][Hg][S]c1ccccc1C(=O)O | 190% (inactive) | 
Nc1ccc(CCN2CCN(c3cccc(C(F)(F)F)c3)CC2)cc1 | -28.7% (inactive) | 
CC12NC(Cc3ccccc31)c1ccccc12 (stereo not given) | 6.13% (inactive) | 
CN1CC[C@@]2(C)c3cc(OC(=O)Nc4ccccc4)ccc3N(C)[C@@H]12 | -11.6% (inactive) | 
N[C@@]1(C(=O)O)CC[C@@H](C(=O)O)C1 | -21.9% (inactive) | 
COc1ccc2c(c1)/C(=C/c1cnc[nH]1)C(=O)N2 | 84.5% (inactive) | 
COc1ccc2c(c1O)-c1cccc3c1[C@@H](C2)N(C)CC3 | -10.1% (inactive) | 
CC1(C(=O)O)C2CCC(O2)C1(C)C(=O)O (stereo not given) | 107% (inactive) | 
CC(N)c1cccc(Cl)c1Cl (stereo not given) | -16.2% (inactive) | 
CCS(=O)(=O)Nc1cccc(C(=C2CCCCC2)c2cnc[nH]2)c1 | -28.2% (inactive) | 
CN1CC[C@@]2(C)c3cc(O)ccc3N(C)C12 (stereo not given in full) | -27.3% (inactive) | 
CCCN(CCC)C1CCc2cccc(O)c2C1 (stereo not given) | -16% (inactive) | 
O=C1CC[C@@]2(O)C3Cc4ccc(O)c5c4C2(CCN3CC2CC2)[C@H]1O5 (stereo not given in full) | -9.2% (inactive) | 
C=CCN1CCC23c4c5ccc(O)c4O[C@H]2C(=O)CC[C@@]3(O)C1C5 (stereo not given in full) | -30.8% (inactive) | 
NC(=O)c1cc(N2CC2)c([N+](=O)[O-])cc1[N+](=O)[O-] | -21% (inactive) | 
Cc1cccc(C(C)c2cnc[nH]2)c1C (stereo not given) | 0.472% (inactive) | 

SMILES | activity change, negative = inhibition | outcome
c1ccc2c(c1)[I+]c1ccccc1-2 |  | inactive
CCN1C[C@@]2(COC)C3[C@@H](OC)C4[C@@H]1C3([C@@H]1C[C@]3(O)[C@H](OC(=O)c5ccccc5)[C@@H]1[C@]4(OC(C)=O)[C@@H](O)[C@@H]3OC)[C@H](OC)C[C@H]2O | -6.49% (inactive) | 
CC(C)(C)c1o[nH]c(=O)c1CC(N)C(=O)O (stereo not given) | 4.8% (inactive) | 
C=CCN1CC[C@]23c4c5ccc(O)c4O[C@H]2/C(=N/NC(=O)c2ccccc2)CC[C@@]3(O)[C@H]1C5 | -8.95% (inactive) | 
CP(=O)(O)C1=CCNCC1 | 18% (inactive) | 
CN(C(=O)Cc1ccc(Cl)c(Cl)c1)C(CN1CCCC1)c1cccc(OCC(=O)O)c1 (stereo not given) |  | inactive
CCN(CCCl)Cc1ccccc1Br | -16.5% (inactive) | 
COc1cc(CC(C)N)c(OC)cc1I (stereo not given) | 2.15% (inactive) | 
CCCN(CCC)C1Cc2cc(OC)c(OC)cc2C1 |  | inactive
CCOC(=O)c1ncn2c1[C@@H]1CCCN1C(=O)c1cc(OC)ccc1-2 | 5.99% (inactive) | 
N[C@@H](CCl)C(=O)O | 5.5% (inactive) | 
COc1ccc2c(c1)c(CCN1CCOCC1)c(C)n2C(=O)c1cccc(Cl)c1Cl | -22.4% (inactive) | 
Clc1cc(I)cc(Cl)c1NC1=NCCN1 | 47.5% (inactive) | 
NNC(=O)c1ccc(O)cc1 | 9.47% (inactive) | 
Cc1[nH]c2ccc(O)cc2c1CCN |  | inactive
Ic1ccccc1CNC1C2CCN(CC2)C1C(c1ccccc1)c1ccccc1 (stereo not given) | 198% (inactive) | 
CCCN1CCc2cccc3c2[C@H]1Cc1ccc(O)c(O)c1-3 | -22.1% (inactive) | 
C[C@@H]1[C@@H]2Cc3ccc(O)cc3[C@@]1(C)CCN2CC1CC1 | 23.4% (inactive) | 
CC(C)NP(=O)(NC(C)C)OP(=O)(NC(C)C)NC(C)C | -10.9% (inactive) | 
COc1ccc(CNC(=O)/C=C/c2ccc3[nH]cc(CCN(C)C)c3c2)cc1 | -20.9% (inactive) | 
